Assay results taken from PubChem BioAssay (EPA / NIEHS).
More than one record can exist for a structure, and the calls need not agree. Activity calls are given as the source filed them. The calls were made as follows: active = hit-call score of the fitted dose curve at least 0.9, where 1 is the maximum; inactive = score below 0.9.

How the values were obtained:
[1] = CCTE_Shafer_MEA_acute_burst_number: CCTE's Neural Acute Assay for Single-Electrode Bursts, Shafer Lab (AID 2284013)
Method in brief: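 Primary rat cortical neurons on 16-electrode MEA wells, treated on DIV 13 or 15 with compound at 0.03-40 uM. Single-electrode burst count from 40-min recordings at 37 C before and after exposure; percent change from baseline per well, DMSO negative control.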

[2] = CCTE_Shafer_MEA_acute_burst_duration_mean: CCTE's Neural Acute Assay for Mean Burst Duration, Shafer Lab (AID 2284014);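 also: hits are decreases in mean burst duration relative to DMSO controls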
Method in brief: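 Rat primary cortical neurons on 48-well MEA, treated at DIV 13 or 15 with 0.03-40 uM in at least 3 wells. Value is percent change in mean burst duration, comparing 40 min recordings at 37 C before and during exposure.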

[3] = CCTE_Shafer_MEA_acute_per_burst_spike_number_mean: CCTE's Neural Acute Assay for Average Number of Spikes Per Burst, Shafer Lab (AID 2284015);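 also: hits are decreases in mean spikes per burst versus baseline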
Method in brief: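 We recorded spontaneous network firing of rat cortical neurons for 40 min before and 40 min during exposure to compound at 0.03-40 uM, at 37 C. Spikes were detected adaptively at 8x rms noise, and the change in average spikes per burst was fitted against DMSO.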

[4] = CCTE_Shafer_MEA_acute_interburst_interval_mean: CCTE's Neural Acute Assay for Mean Interburst Interval, Shafer Lab (AID 2284016);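 also: percent change of mean interburst interval versus each well's own pre-dose baseline; curves fitted for decrease in interburst interval relative to DMSO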
Method in brief: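 MEA recording of spontaneous network bursting in primary rat cortical cultures; mean interburst interval was compared before and after a 40-min compound exposure (0.03-40 uM) and expressed as percent change, relative to DMSO.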

[5] = CCTE_Shafer_MEA_acute_burst_percentage_std: CCTE's Neural Acute Assay for Standard Deviation of Burst Percentage, Shafer Lab (AID 2284018);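 also: fitted in the negative direction so actives lower burst percentage SD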
Method in brief: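 Rat primary cortical neurons on 48-well MEAs, DIV 13 or 15, 37 C. 40-min baseline then 40-min recording with compound (0.03-40 uM); well-level SD of per-electrode burst spike percentage, expressed as percent change from baseline.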

[6] = CCTE_Shafer_MEA_acute_per_network_burst_spike_number_mean: CCTE's Neural Acute Assay for Average Number of Spikes in a Network Burst, Shafer Lab (AID 2284019);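 as to AC50: curve fitted for loss of signal so actives reduce spikes per network burst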
Method in brief: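 Rat primary cortical neurons on 48-well MEA at DIV 13 or 15, 37 C; compounds 0.03-40 uM, at least three wells each. 40-min baseline then 40-min exposure recording; percent change in mean spikes per network burst.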

[7] = CCTE_Shafer_MEA_acute_per_network_burst_spike_number_std: CCTE's Neural Acute Assay for Standard Deviation of Number of Spikes in a Network Burst, Shafer Lab (AID 2284020);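 also: fitted for decrease in spike-number SD versus DMSO so actives lower it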
Method in brief: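 Rat primary cortical neurons on 48-well MEA (16 electrodes/well), treated DIV 13 or 15 at 0.03-40 uM, ≥3 wells per compound. 40 min recordings at 37 C before and after dosing; value is percent change in network-burst spike-number SD, negative direction vs DMSO.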

[8] = CCTE_Shafer_MEA_acute_per_network_burst_electrodes_number_mean: CCTE's Neural Acute Assay for Mean Number of Electrodes in a Network Burst, Shafer Lab (AID 2284021);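 also: curves fitted for decreases only so hits reduce electrodes per burst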
Method in brief: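 Rat primary cortical neurons on 16-electrode MEA wells were recorded 40 min at baseline on DIV 13 or 15, then 40 min after compound (0.03-40 uM), at 37 C. Value is percent change per well, fitted in loss direction versus DMSO.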

[9] = CCTE_Shafer_MEA_acute_network_burst_percentage: CCTE's Neural Acute Assay for Percentage of Network Bursts, Shafer Lab (AID 2284022);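 also: curves fitted for loss so actives lower network burst percentage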
Method in brief: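 Primary rat cortical neurons on 16-electrode MEA wells, treated on DIV 13 or 15 with compound (0.03-40 uM); 40-min baseline and 40-min post-exposure recordings at 37 C. Value is percent change in spikes within network bursts versus baseline, DMSO negative control.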

[10] = CCTE_Shafer_MEA_acute_cross_correlation_area: CCTE's Neural Acute Assay for Area of Cross Correlation, Shafer Lab (AID 2284024);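 also: area under pooled inter-electrode spike cross-correlation near zero lag as percent change from own baseline; curves fitted for loss of cross-correlation area so actives lower synchrony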
Method in brief: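 Primary rat cortical neurons on 48-well MEA plates (16 electrodes/well) were recorded 40 min at baseline on DIV 13 or 15, then 40 min with compound (0.03-40 uM) at 37 C; cross-correlation area expressed as percent change from baseline.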

Row | Compound | AC50 [1] | outcome [2] | outcome [3] | outcome [4] | AC50 [5] | outcome [6] | outcome [7] | outcome [8] | outcome [9] | outcome [10] | outcome [1] | outcome [5] | AC50 [2] | AC50 [3] | AC50 [6] | AC50 [7] | AC50 [8] | AC50 [10] | AC50 [4] | AC50 [9]
1 | COP(=S)(OC)Oc1ccc(SC)c(C)c1 | 6.28 µM (active) | inactive | inactive | inactive | 33.2 µM (active) | inactive | inactive | inactive | inactive | inactive | – | – | – | – | – | – | – | – | – | –
2 | Clc1ccccc1-c1nnc(-c2ccccc2Cl)nn1 | – | inactive | inactive | inactive | – | inactive | inactive | inactive | inactive | inactive | inactive | inactive | – | – | – | – | – | – | – | –
3 | CC[C@H](C)[C@H]1O[C@]2(C=C[C@@H]1C)C[C@@H]1C[C@@H](C/C=C(\C)[C@@H](O[C@H]3C[C@H](OC)[C@@H](O[C@H]4C[C@H](OC)[C@@H](O)[C@H](C)O4)[C@H](C)O3)[C@@H](C)/C=C/C=C3\CO[C@@H]4[C@H](O)C(C)=C[C@@H](C(=O)O1)[C@]34O)O2 (tested in a mixture with another compound) | 0.00721 µM (active) | – | – | inactive | 0.0752 µM (active) | – | – | – | inactive | – | – | – | 0.0208 µM (active) | 0.00576 µM (active) | 0.0134 µM (active) | 0.00528 µM (active) | 0.05 µM (active) | 0.00277 µM (active) | – | –
4 | O=C(O)CCCOc1ccc(Cl)cc1Cl | – | inactive | inactive | inactive | – | inactive | inactive | inactive | inactive | inactive | inactive | inactive | – | – | – | – | – | – | – | –
5 | O=S(=O)(O)C(F)(F)C(F)(F)C(F)(F)C(F)(F)C(F)(F)C(F)(F)C(F)(F)C(F)(F)F | – | inactive | inactive | inactive | – | inactive | inactive | inactive | inactive | inactive | inactive | inactive | – | – | – | – | – | – | – | –
6 | CCC(C)Nc1c([N+](=O)[O-])cc(C(C)(C)C)cc1[N+](=O)[O-] (centres undefined) | – | inactive | inactive | inactive | 0.935 µM (active) | inactive | inactive | inactive | inactive | inactive | inactive | – | – | – | – | – | – | – | – | –
7 | CCC(C)(C)C(=O)OC1=C(c2ccc(Cl)cc2Cl)C(=O)OC12CCCCC2 | – | inactive | inactive | inactive | – | inactive | inactive | inactive | inactive | inactive | inactive | inactive | 25.9 µM (active) | 20 µM (active) | 20 µM (active) | – | – | 20 µM (active) | – | –
8 | CNC(=O)/C=C(\C)OP(=O)(OC)OC | – | inactive | inactive | inactive | – | inactive | inactive | inactive | inactive | inactive | inactive | inactive | – | – | – | – | – | – | – | –
9 | C[C@H]1[C@H](c2ccc(Cl)cc2)SC(=O)N1C(=O)NC1CCCCC1 | 10.3 µM (active) | – | – | – | 28.4 µM (active) | – | – | inactive | inactive | inactive | – | – | 20 µM (active) | 17.2 µM (active) | 9.24 µM (active) | 20 µM (active) | – | – | 28.7 µM (active) | –
10 | CCCN(CCC)c1c([N+](=O)[O-])cc(C(F)(F)F)cc1[N+](=O)[O-] | – | inactive | inactive | – | 20 µM (active) | inactive | inactive | – | – | inactive | inactive | – | – | – | – | – | 8.36 µM (active) | – | 4.23 µM (active) | 20 µM (active)
11 | O=C1c2ccccc2C(=O)N1SC(Cl)(Cl)Cl | – | inactive | inactive | inactive | – | inactive | inactive | inactive | – | inactive | inactive | inactive | – | – | – | – | – | – | – | 28.8 µM (active)
12 | CNC(=O)CSP(=S)(OC)OC | – | inactive | inactive | inactive | – | inactive | inactive | inactive | inactive | inactive | inactive | inactive | – | – | – | – | – | – | – | –
